The source made the active and inactive calls.
What was measured:
[1] = system: Plasmodium falciparum Sir2 (PF13_0152, Sir2A); assay: Plasmodium falciparum Sir2A binding compounds – biochemical, small-molecule microarray, 635 nm fluorescence, primary screen (AID 1098); details: fluorescence 635 nm, higher = more signal;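 further: score merges spot fluorescence intensity with its signal-to-noise ratio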
[2] = probe aDKK1 binding to arrayed compounds – biochemical, biotinylated probe, 635/667 nm fluorescence, primary screen (AID 1099); details: small-molecule microarray, higher = more signal;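 further: score merges 667nm spot fluorescence with signal to noise across triplicate slides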
[3] = probe aCHRDL2 binding to arrayed compounds – biochemical, biotinylated probe, 635/667 nm fluorescence, primary screen (AID 1100); details: small-molecule microarray, higher = more signal
[4] = change in splice reporter luminescence, either direction, cell-based, HEK293, spliceosome inhibition project, primary screen (AID 1101); details: HEK293 splicing luciferase reporter, 24 h, higher = more signal, called active from +8 up or from −8 down;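 further: HEK293 cells carrying a splicing-competent luciferase reporter gene; test concentration not given here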
[5] = target: Fibroblast growth factor 10 (Homo sapiens) (UniProt O15520); assay: compounds binding fibroblast growth factor 10 – biochemical, small-molecule microarray, 635 nm fluorescence, primary screen (AID 1102); details: FGF10 binding, fluorescence 635 nm, higher = more signal
Fibroblast growth factor 10 (Homo sapiens), sequence (O15520 whole entry, looked up): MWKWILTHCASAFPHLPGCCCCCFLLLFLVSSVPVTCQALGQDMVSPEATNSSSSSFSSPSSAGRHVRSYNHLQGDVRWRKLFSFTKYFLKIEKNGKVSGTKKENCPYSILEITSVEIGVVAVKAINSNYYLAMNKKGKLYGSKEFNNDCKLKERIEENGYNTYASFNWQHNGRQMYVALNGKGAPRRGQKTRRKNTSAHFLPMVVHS

[6] = system: glycogen synthase kinase-3 (GSK3A per assay name; protocol says GSK3B); assay: compounds binding glycogen synthase kinase-3 – biochemical, small-molecule microarray, 635 nm fluorescence, GSK3A, primary screen (AID 1103); details: fluorescence 635 nm, higher = more signal; further: the record names both GSK3A and GSK3B
[7] = target: Epidermal growth factor receptor (Homo sapiens) (UniProt P00533); assay: compounds binding epidermal growth factor receptor – biochemical, small-molecule microarray, 635 nm fluorescence, primary screen (AID 1104); details: EGFR binding, higher = more signal;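 further: score merges 667 nm emission intensity with spot signal to noise over triplicate slides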
Epidermal growth factor receptor (Homo sapiens), sequence (P00533 whole entry, looked up): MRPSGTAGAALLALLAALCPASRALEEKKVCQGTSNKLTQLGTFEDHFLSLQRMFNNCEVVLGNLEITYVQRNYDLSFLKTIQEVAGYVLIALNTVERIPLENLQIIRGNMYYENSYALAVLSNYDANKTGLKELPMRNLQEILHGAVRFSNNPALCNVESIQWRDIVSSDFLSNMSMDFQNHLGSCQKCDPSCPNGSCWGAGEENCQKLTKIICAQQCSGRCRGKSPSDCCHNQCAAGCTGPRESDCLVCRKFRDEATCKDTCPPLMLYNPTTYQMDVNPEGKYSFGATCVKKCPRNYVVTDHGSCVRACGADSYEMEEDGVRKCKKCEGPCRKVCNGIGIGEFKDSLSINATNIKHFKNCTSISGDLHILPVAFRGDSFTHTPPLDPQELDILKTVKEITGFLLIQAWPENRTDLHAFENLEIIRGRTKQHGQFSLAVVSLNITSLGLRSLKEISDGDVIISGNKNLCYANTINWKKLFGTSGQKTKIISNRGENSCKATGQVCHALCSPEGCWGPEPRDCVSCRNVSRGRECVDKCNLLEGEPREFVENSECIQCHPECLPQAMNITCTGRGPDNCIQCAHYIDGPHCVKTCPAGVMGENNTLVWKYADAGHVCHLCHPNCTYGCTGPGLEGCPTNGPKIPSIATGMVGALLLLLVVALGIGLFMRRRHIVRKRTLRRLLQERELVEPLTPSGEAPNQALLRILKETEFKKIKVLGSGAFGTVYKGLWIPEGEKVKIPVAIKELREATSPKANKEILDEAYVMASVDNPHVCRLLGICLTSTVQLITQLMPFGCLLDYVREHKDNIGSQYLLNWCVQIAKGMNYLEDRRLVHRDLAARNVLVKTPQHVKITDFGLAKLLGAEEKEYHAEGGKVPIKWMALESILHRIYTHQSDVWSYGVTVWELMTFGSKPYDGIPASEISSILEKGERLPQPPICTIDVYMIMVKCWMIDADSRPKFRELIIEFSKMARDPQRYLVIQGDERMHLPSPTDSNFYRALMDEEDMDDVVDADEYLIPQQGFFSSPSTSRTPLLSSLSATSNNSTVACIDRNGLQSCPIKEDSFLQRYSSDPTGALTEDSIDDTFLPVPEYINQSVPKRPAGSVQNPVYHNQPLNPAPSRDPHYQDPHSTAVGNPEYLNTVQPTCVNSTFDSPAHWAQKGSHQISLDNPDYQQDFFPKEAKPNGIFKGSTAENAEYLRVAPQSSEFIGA

[8] = target: Follistatin-related protein 3 (Homo sapiens) (UniProt O95633); assay: compounds binding follistatin-related protein 3 – biochemical, small-molecule microarray, 635 nm fluorescence, primary screen (AID 1105); details: FSTL3 binding, higher = more signal;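 further: score merges emission near 667 nm and signal to noise per printed spot across three slides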
Follistatin-related protein 3 (Homo sapiens), sequence (O95633 whole entry, looked up): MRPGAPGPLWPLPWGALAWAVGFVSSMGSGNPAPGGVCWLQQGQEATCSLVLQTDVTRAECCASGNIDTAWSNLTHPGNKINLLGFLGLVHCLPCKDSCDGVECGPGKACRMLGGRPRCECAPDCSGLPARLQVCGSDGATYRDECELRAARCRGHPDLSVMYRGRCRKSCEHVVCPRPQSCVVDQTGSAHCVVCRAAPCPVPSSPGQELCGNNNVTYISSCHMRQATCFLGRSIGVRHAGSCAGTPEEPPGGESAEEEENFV

[9] = target: Dickkopf-related protein 1 (Homo sapiens) (UniProt O94907); assay: small molecules binding DKK1 protein – biochemical, small-molecule microarray, 635 nm fluorescence scan, primary screen (AID 1106); details: higher = more signal;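 further: score merges emission near 667 nm with signal to noise over three replicate slides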
Dickkopf-related protein 1 (Homo sapiens), sequence (O94907 whole entry, looked up): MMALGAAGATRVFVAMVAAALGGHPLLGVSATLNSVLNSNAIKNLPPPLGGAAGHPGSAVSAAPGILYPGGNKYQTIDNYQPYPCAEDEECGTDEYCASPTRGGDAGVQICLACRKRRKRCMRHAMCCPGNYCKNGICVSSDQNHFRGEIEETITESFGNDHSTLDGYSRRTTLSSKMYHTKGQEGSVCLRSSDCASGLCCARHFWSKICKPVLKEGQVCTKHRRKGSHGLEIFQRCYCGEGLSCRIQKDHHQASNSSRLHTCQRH

[10] = system: Inhibin beta A chain (activin A); assay: small molecules binding activin A – biochemical, small-molecule microarray, 635 nm fluorescence scan, primary screen (AID 1107); details: INHBA, higher = more signal;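 further: mouse activin A protein probed at 4.33 µg/mL on printed slides; score merges bound-protein fluorescence near 667 nm with spot signal-to-noise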
[11] = system: Human papillomavirus type 1a protein E7 (residues 44-93); assay: small molecules binding HPV E7 44-93 – biochemical, small-molecule microarray, residues 44-93, 635 nm fluorescence, primary screen (AID 1108); details: fluorescence 635 nm, higher = more signal;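 further: E7 fragment applied at 1 µg/mL in TBST for 1 h at 4 C; score combines spot fluorescence with its signal to noise ratio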
[12] = hepatitis C replication reporter changes, two-sided – Huh7 cells, luciferase reporter, HCV replication inhibitor project, primary screen (AID 1109); details: Huh7 HCV replicon luciferase reporter, 48 h; higher = more signal;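 further: huh7 hepatoma cells harbouring a luciferase neomycin HCV replicon reporter; luciferase luminescence as measure of HCV replicon replication; test concentration not given here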
[13] = target: Left-right determination factor 2 (Homo sapiens) (UniProt O00292); assay: small molecules binding LEFTY2 protein – biochemical, small-molecule microarray, 635 nm fluorescence scan, primary screen (AID 1110); details: higher = more signal
Left-right determination factor 2 (Homo sapiens), sequence (O00292 whole entry, looked up): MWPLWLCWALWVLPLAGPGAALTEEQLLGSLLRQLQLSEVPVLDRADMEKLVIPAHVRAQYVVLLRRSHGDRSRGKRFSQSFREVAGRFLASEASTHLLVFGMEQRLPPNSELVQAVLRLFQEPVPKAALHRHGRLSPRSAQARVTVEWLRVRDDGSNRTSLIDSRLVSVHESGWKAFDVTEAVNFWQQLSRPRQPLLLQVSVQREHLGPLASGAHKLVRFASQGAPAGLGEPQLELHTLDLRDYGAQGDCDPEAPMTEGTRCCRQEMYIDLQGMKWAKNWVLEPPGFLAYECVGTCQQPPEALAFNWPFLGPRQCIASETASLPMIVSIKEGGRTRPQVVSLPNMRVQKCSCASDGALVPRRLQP

[14] = target: Calmodulin-1 (Homo sapiens) (UniProt P0DP23); assay: small molecules binding calmodulin-1 with EGTA – biochemical, small-molecule microarray, Cy5-labelled CALM1, profiling panel (AID 1111); details: Cy5-CALM1 binding fluorescence, higher = more signal;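 further: labelled calmodulin applied in Tris saline Tween buffer holding calcium plus EGTA and DTT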
[15] = target: Calmodulin-1 (Homo sapiens) (UniProt P0DP23); assay: small molecules binding Ca-loaded calmodulin-1 – biochemical, small-molecule microarray, Cy5-labelled CALM1, plus calcium, artefact control for SMM control-protein annotation, profiling panel (AID 1112); details: Cy5-CALM1 binding fluorescence, higher = more signal;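 further: score merges spot fluorescence with signal to noise from triplicate slides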
[16] = probe aWnt5a binding to arrayed compounds – biochemical, biotinylated probe, 635/667 nm fluorescence, primary screen (AID 1113); details: small-molecule microarray, higher = more signal;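 further: score merges 667 nm fluorescence intensity with signal-to-noise per printed feature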
[17] = probe aShh binding to arrayed compounds – biochemical, biotinylated probe, 635/667 nm fluorescence, primary screen (AID 1114); details: small-molecule microarray, higher = more signal;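 further: probe is biotin-labelled aShh protein from a stem cell growth factor screen; measures binding of labelled protein to compounds printed on the slide; score merges feature fluorescence at 667 nm with signal-to-noise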
[18] = probe aNog binding to arrayed compounds – biochemical, biotinylated probe, 635/667 nm fluorescence, primary screen (AID 1115); details: small-molecule microarray, higher = more signal;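 further: probe is biotinylated aNog protein used at 0.15 µg/mL for 1 h at 4 C; z-score combines 667 nm fluorescence of each spot with its signal to noise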
[19] = target: Torsin-1A-interacting protein 1 (Homo sapiens) (UniProt Q5JTV8); assay: compound microarray binding of lysate hLAP1 – cell lysate, small-molecule microarray, COS7 lysate, 635/667 nm fluorescence, primary screen (AID 1116); details: 635 nm fluorescence, higher = more signal
Torsin-1A-interacting protein 1 (Homo sapiens), sequence (Q5JTV8 whole entry, looked up): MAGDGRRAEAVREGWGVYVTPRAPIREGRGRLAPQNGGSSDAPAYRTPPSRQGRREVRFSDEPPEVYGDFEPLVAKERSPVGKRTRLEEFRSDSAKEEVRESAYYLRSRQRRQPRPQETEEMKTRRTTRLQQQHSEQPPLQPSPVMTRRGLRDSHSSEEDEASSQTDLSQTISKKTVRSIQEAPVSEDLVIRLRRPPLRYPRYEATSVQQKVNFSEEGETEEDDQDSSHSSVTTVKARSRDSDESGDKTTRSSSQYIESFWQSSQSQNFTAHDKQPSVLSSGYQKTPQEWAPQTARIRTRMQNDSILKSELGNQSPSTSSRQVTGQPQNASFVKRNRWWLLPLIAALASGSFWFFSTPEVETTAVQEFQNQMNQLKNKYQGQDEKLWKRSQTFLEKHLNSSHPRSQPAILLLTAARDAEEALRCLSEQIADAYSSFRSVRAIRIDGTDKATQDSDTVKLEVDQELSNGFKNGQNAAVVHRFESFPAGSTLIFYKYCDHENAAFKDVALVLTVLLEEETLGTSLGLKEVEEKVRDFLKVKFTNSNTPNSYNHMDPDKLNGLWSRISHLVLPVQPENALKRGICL

[20] = target: Alpha-bungarotoxin (Bungarus multicinctus) (UniProt P60615); assay: compounds binding labelled alpha-BTX control protein – biochemical, small-molecule microarray, Alexa647 label, 635/667 nm fluorescence, artefact control for SMM control protein annotation, profiling panel (AID 1117); details: alpha-BTX-A647 binding fluorescence, higher = more signal
Alpha-bungarotoxin (Bungarus multicinctus), sequence (P60615 whole entry, looked up): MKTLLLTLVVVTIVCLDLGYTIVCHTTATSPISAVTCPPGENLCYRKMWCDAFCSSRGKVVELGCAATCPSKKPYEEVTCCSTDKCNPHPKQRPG

| Structure (SMILES) | composite z-score [1] | composite z-score [2] | composite z-score [3] | z-score [4] | composite z-score [5] | composite z-score [6] | composite z-score [7] | composite z-score [8] | composite z-score [9] | composite z-score [10] | composite z-score [11] | z-score [12] | composite z-score [13] | composite z-score [14] | composite z-score [15] | composite z-score [16] | composite z-score [17] | composite z-score [18] | composite z-score [19] | composite z-score [20] |
| --- | --- | --- | --- | --- | --- | --- | --- | --- | --- | --- | --- | --- | --- | --- | --- | --- | --- | --- | --- | --- |
| COc1ccc([Si](C)(C)[C@@H]2[C@@H](CCO)O[C@]3(C(=O)N(Cc4cccc(N5C(=O)c6cccc7cccc5c67)c4)c4ccccc43)[C@H]2C)cc1 | 0.187 | 0.0019 | 0.466 | -0.665 (inactive) | 0.454 | -0.0664 | -0.491 | -0.339 | -0.411 | -0.0335 | 1.21 | -4.47 | -0.385 | 0.831 | 0.978 | -0.0758 | 0.0815 | 0.0601 | 0.0561 | 0.578 |
| CCOC(=O)[C@@H]1[C@@H]2C(=O)N(CC)C(=O)[C@@H]2C[C@@H]1Sc1ccccc1 | 0.667 | 0.19 | 0.0774 | 1.33 (inactive) | 0.448 | 0.177 | 0.169 | 0.446 | -0.174 | 0.0622 | 1.35 | -1.33 | 0.0952 | 0.414 | 0.163 | 0.0357 | 0.131 | 0.266 | 0.706 | 1.27 |
| CC(C)(C)N1CC=CC23O[C@@H]4C=CCOC(=O)[C@@H]4[C@H]2C(=O)N(CCCO)[C@@H]3C1=O (stereo not given in full) | 1.43 | -0.451 | 0.726 | -1.28 (inactive) | -1.3 | -1.13 | -1.66 | -1.69 | -1.26 | 0.301 | -0.62 | 0.104 | -2.12 | -1.03 | 0.392 | -0.232 | -0.297 | -0.425 | 0.412 | -2.03 |
| C=CCOC(=O)[C@@H]1[C@H]2C(=O)O[C@H](c3ccccc3)[C@H](c3ccccc3)N2[C@H](c2ccc(OCCOC(=O)[C@H]3C[C@H]4C(=O)N[C@@H](CC(C)C)C(=O)N4[C@H]3c3ccc(O)cc3)cc2)[C@@]12C(=O)Nc1ccc(I)cc12 | 1.25 | 0.198 | -0.093 | 0.242 (inactive) | 1.4 | 1.32 | 1.08 | 1.51 | 0.931 | 0.463 | 0.719 | -0.866 | 0.808 | 0.0847 | -0.481 | -0.0478 | 0.235 | 0.135 | 0.859 | 2 |
| COCCOC(=O)N1C(=O)[C@@]2(c3cc(C#CC4(O)CCCCCC4)ccc31)[C@H](C(=O)N1CCCCCCC1)[C@H]1C(=O)O[C@H](c3ccccc3)[C@H](c3ccccc3)N1[C@@H]2c1ccc(OCCO)cc1 | 1.65 | 2.65 | 1.45 | 0.225 (inactive) | 1.5 | 1.35 | 1.46 | 1.62 | 1.72 | 1.68 | 1.33 | -1.74 | 1.52 | 2.33 | 1.01 | 1.12 | 2.59 | 2.98 | 4.12 | 2.89 |
| COC(=O)[C@@]1(Cc2ccc(F)cc2)[C@H]2c3cc(C(=O)N4CCCC4)n(CCF)c3C[C@H]2CN1C(=O)c1ccccc1 | 1.62 | 1.98 | 1.02 | -1.72 (inactive) | 0.876 | 0.306 | -0.0069 | 0.418 | 0.555 | 1.03 | 1.13 | -1.43 | -0.359 | 2.74 | 1.32 | 1.04 | 1.79 | 2.99 | 2.42 | 0.602 |
| CCN(CC)c1ccc(N2CC=CC34O[C@@H]5/C=C\CCC(C)OC(=O)C5[C@H]3C(=O)N(CCO)[C@@H]4C2=O)cc1 (stereo not given in full) | 0.752 | -0.18 | 0.477 | 0.00168 (inactive) | -0.736 | -0.565 | -0.968 | -0.421 | -0.771 | 0.907 | 1.14 | -1.35 | -1.05 | -0.653 | -0.897 | -0.148 | 0.147 | -0.0503 | 2.67 | -0.699 |
